This note sets out measurements from PubChem BioAssay (NCI).

Test [1] is described as follows: NCI Yeast Anticancer Drug Screen. Data for the rad50 strain (AID 155).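 Also: 0% = growth of vehicle-only cultures of the same strain.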 The following applies: S. cerevisiae rad50 strain growth inhibition; at 50.0 µM; active compounds read high. In short, it runs like this: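 Vehicle-treated cultures provide the reference for the growth inhibition reported for compound-exposed, repair-deficient yeast.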
Test [2] is described as follows: NCI Yeast Anticancer Drug Screen. Data for the mec2-1 strain (AID 157). Particulars: S. cerevisiae mec2-1 strain, at 50.0 µM, active compounds read high. In short, it runs like this: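 Yeast mec2-1 mutant treated with compound. Readout: growth inhibition vs vehicle controls.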
The nature of test [3]: NCI Yeast Anticancer Drug Screen. Data for the sgs1 mgt1 strain (AID 161).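 Also: 0% = growth of cultures given vehicle only.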 The following applies: S. cerevisiae sgs1 mgt1 strain, at 50.0 µM, active compounds read high. In outline:
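Genetically altered yeast, compound exposure, growth inhibition relative to vehicle.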

A short description of test [4]: NCI Yeast Anticancer Drug Screen. Data for the cln2 rad14 strain (AID 165).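 Also: 0% = growth equal to vehicle treated cultures.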 The following applies: S. cerevisiae cln2 rad14 strain, at 50.0 µM, active compounds read high. In short, it runs like this: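 cln2 rad14 yeast strain; compound exposure; growth inhibition read vs vehicle controls.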
Test [5] in a line: NCI Yeast Anticancer Drug Screen. Data for the bub3 strain (AID 167). Particulars: S. cerevisiae bub3 mutant strain, at 50.0 µM, active compounds read high. In short, it runs like this:
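Mutant yeast screening strain plus compound; vehicle-treated cultures serve as the 0% inhibition reference.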

A short description of test [6]: NCI Yeast Anticancer Drug Screen. Data for the mlh1 rad18 strain (AID 175). The following applies: S. cerevisiae mlh1 rad18 strain growth inhibition; at 50.0 µM; active compounds read high. In short, it runs like this: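 Yeast w/ defined DNA-repair lesions; compound exposure; growth vs vehicle controls → % inhibition.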

Structures are written as SMILES. The panel holds about 79,000 compounds, 15% with a hit somewhere; the sample as a whole holds those more often. A number with no mark means an inactive call. Active and inactive are the calls of the source. Rule as the data show it: active = growth inhibition above about 70%; inactive = the rest.

On to `Cc1ccc(NC(=O)CCCC(=O)C(C#N)c2nc3ccccc3s2)cc1C` (stereo unspecified), for which the growth inhibition in test [1] was 10.9%; in test [2] it was 14.6%; in test [3], -9.8%; in test [4], 0.7%; in test [5], -7.35%; in test [6], 15.1%.

`O=C(O)C(CO)Nc1ccccc1` (stereo unspecified): the growth inhibition in test [1] is 18.9%; in test [2], 10.4%; in test [3], 22.1%; in test [4], 12.9%; in test [5], -0.65%; in test [6], 21.7%.

Turning to `COC(=O)c1cc(C(=O)OC)c2c3[nH]cnc3ncn2c1=O`, the growth inhibition in test [1] was 24.4%; in test [2] it was 9.85%; in test [3], 15.9%; in test [4], 18.6%; in test [5], 3.65%; in test [6] it was 21.4%.

As for `CCCCCOCC(O)CNCCNCC(O)COCCCCC` (stereo unspecified), the growth inhibition in test [1] is 8%; in test [2] it was 0%; in test [3], 14.3%; in test [4], -55.6%; in test [5] it was -23.2%; in test [6], 0%.

For `C(=C\C[P+](c1ccccc1)(c1ccccc1)c1ccccc1)/C[P+](c1ccccc1)(c1ccccc1)c1ccccc1`, the growth inhibition in test [1] is 12.3%; in test [2], 13%; in test [3], 4.95%; in test [4] it was -5.55%; in test [5], -2.75%; in test [6], 27.9%.

Consider `C=C(CC[C@@H](C)[C@H]1CC[C@@]2(C)C3=C(CC[C@]12C)[C@@]1(C)CC[C@H](O)[C@@H](C)C1CC3)C(C)C` (stereo partly specified), for which the growth inhibition in test [1] was 10.4%; in test [2], 2.8%; in test [3], 45.2%; in test [4], 37.8%; in test [5], 14.6%; in test [6], 71.5% (active).

`[Cl][Ge]([Cl])([c]1ccccc1)[c]1ccccc1`: the growth inhibition is 29.1% in test [1]; 20.9% in test [2]; 29.1% in test [3]; 12.8% in test [4]; 43% in test [5]; 29.1% in test [6].

`NNC(=O)c1ccc(OCc2nc3ccccc3[nH]2)cc1`: the growth inhibition in test [1] was -14.8%; in test [2], -31.9%; in test [3] it was 1.2%; in test [4], 5.1%; in test [5], -87.2%; in test [6], -18.7%.

Take `CCCC(O)C(C)[N+](=O)[O-]` (stereo unspecified): the growth inhibition was 7.25% in test [1]; 4.5% in test [2]; -0.65% in test [3]; 4.75% in test [4]; 4.2% in test [5]; 0.6% in test [6].

Regarding `CCOC(=O)Nc1ccc(C(=O)OCC)cc1`, the growth inhibition is 29.8% in test [1]; -15.1% in test [2]; 7.85% in test [3]; 8.1% in test [4]; -16.3% in test [5]; 13.7% in test [6].

Turning to `CCOC(=O)C(=CNc1cc(C(F)(F)F)ccc1N1CCOCC1)C(=O)OCC`, the growth inhibition in test [1] was -1.4%; in test [2], -15.2%; in test [3] it was -9.5%; in test [4], 18.6%; in test [5], 2.25%; in test [6], -0.1%.

Turning to `[NH-]C(CC(N)=O)C(=O)O.[NH-]C(CC(N)=O)C(=O)O.[Zn+2]` (stereo unspecified), the growth inhibition was -3.15% in test [1]; -2.05% in test [2]; -3.9% in test [3]; -18.1% in test [4]; -2.75% in test [5]; 5.25% in test [6].

On to `COc1cc(/C=N/NC2=NCCCN2)ccc1O`, for which the growth inhibition in test [1] was 28.7%; in test [2] it was 13.2%; in test [3], 7.75%; in test [4], -16.2%; in test [5], 0.7%; in test [6], 17.4%.

For the compound `COC(=O)N[C@H](C(=O)O)C(C)O[Si](C)(C)C(C)(C)C` (stereo partly specified), the growth inhibition is -16.2% in test [1]; -14% in test [2]; -52.6% in test [3]; 8.2% in test [4]; -33% in test [5]; -34.5% in test [6].

Regarding `COc1ccccc1C(O)(c1ccccc1)C(O)(c1ccccc1)c1ccccc1OC` (stereo unspecified), the growth inhibition is -20.1% in test [1]; 2.65% in test [2]; -20.2% in test [3]; 15.6% in test [4]; -5.65% in test [5]; -4.2% in test [6].

On to `CCCCc1nc(CCCC)nc(CCCC)n1`, for which the growth inhibition in test [1] is -6.75%; in test [2] it was -14.2%; in test [3], -12.8%; in test [4] it was -2.45%; in test [5], -2.8%; in test [6], 1.15%.

Turning to `[Cl-].[Nd+3].[O-]/N=C(\c1ccccc1)c1ccccn1.[O-]/N=C(\c1ccccc1)c1ccccn1.[O-]/N=C(\c1ccccc1)c1ccccn1`, the growth inhibition in test [1] is 50.1%; in test [2], 35.4%; in test [3], 42.6%; in test [4] it was 25.2%; in test [5] it was 47%; in test [6], 58%.

As to `CCSCC1OC(n2cnc3c(=S)nc(N)[nH]c32)C(O)C1O` (stereo unspecified), the growth inhibition in test [1] is 15.2%; in test [2], 10.1%; in test [3], -0.75%; in test [4], 16.4%; in test [5] it was 11.8%; in test [6], 21.1%.

Turning to `CCCCOC(=O)c1ccc(OC(=O)Nc2cccc(Cl)c2)cc1`, the growth inhibition in test [1] is 13.2%; in test [2], 2.3%; in test [3], 6.15%; in test [4] it was 12.2%; in test [5] it was 70.7% (active); in test [6] it was 30.1%.

`COC1=CCC2=C(C1)C1(C)CCCC(C)(CO)C1CC2` (stereo unspecified): the growth inhibition in test [1] was 3.1%; in test [2] it was 18.5%; in test [3], -7.9%; in test [4] it was 3.4%; in test [5], 14%; in test [6], 58.2%.

As for `Cc1c(-c2ccc3c(c2)OCO3)sc(N)c1C#N`, the growth inhibition in test [1] is 5%; in test [2], -15.5%; in test [3], 12.2%; in test [4], 4.25%; in test [5] it was 20.6%; in test [6] it was -7.75%.
